# Laboratory results from the supplement of paper PMC8728848.
# Shown is part of a subset that was picked to be rich in the strongest signals.
# How the values were obtained:
# Assay in all cases: glycan array binding signal (z-score within array); higher = stronger binding
# Details in all cases: glycan notation: IUPAC condensed, linker removed
# [1] = biological target: Fuc(a1-2)[Gal(a1-3)]Gal(b1-4)GlcNAc(b1-3)GalNAc
# Method in brief: (§1)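 Arrays were curated from the Consortium for Functional Glycomics database, 3228 in total, and kept only where the protein sequence was available. Binding is expressed as a within-array Z-score. This score was averaged across arrays of the same protein sequence at different concentrations or buffers and across linkers, and negative values can be read as non-binding.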
# [2] = biological target: Gal(a1-3)Gal(b1-3)GlcNAc(b1-3)GalNAc
# Method in brief: as §1
# [3] = biological target: Gal(a1-4)Gal(b1-4)Glc
# Method in brief: as §1
# [4] = biological target: Gal(a1-6)Glc
# Method in brief: as §1
# [5] = biological target: Gal(b1-3)GlcNAc(a1-6)Gal(b1-4)GlcNAc
# Method in brief: as §1
# [6] = biological target: Gal(b1-3)GlcNAc(b1-2)Man(a1-3)[Gal(b1-3)GlcNAc(b1-2)Man(a1-6)]Man(b1-4)GlcNAc(b1-4)GlcNAc
# Method in brief: as §1
# [7] = biological target: Gal(b1-3)GlcNAc(b1-3)GalNAc
# Method in brief: as §1
# [8] = biological target: Gal(b1-3)[Fuc(a1-4)]GlcNAc(b1-3)Gal(b1-4)[Fuc(a1-3)]GlcNAc
# Method in brief: as §1
# [9] = biological target: Gal(b1-3)[GlcNAc(b1-6)]GalNAc
# Method in brief: as §1
# [10] = biological target: Gal(b1-4)GlcNAc(b1-2)Man(a1-3)Man(b1-4)GlcNAc(b1-4)GlcNAc
# Method in brief: as §1
# [11] = biological target: Gal(b1-4)GlcNAc(b1-2)Man(a1-3)[Gal(b1-4)GlcNAc(b1-2)Man(a1-6)]Man(b1-4)GlcNAc(b1-4)GlcNAc
# Method in brief: as §1
# [12] = biological target: Gal(b1-4)GlcNAc(b1-2)Man(a1-3)[Gal(b1-4)GlcNAc(b1-2)Man(a1-6)]Man(b1-4)GlcNAc(b1-4)[Fuc(a1-6)]GlcNAc
# Method in brief: as §1
# [13] = biological target: Gal(b1-4)GlcNAc(b1-2)Man(a1-3)[Gal(b1-4)GlcNAc(b1-2)][GlcNAc(b1-4)]Man(b1-4)GlcNAc(b1-4)GlcNAc
# Method in brief: as §1
# [14] = biological target: Gal(b1-4)GlcNAc(b1-2)Man(a1-3)[GlcNAc(b1-2)Man(a1-6)]Man(b1-4)GlcNAc(b1-4)GlcNAc
# Method in brief: as §1
# [15] = biological target: Gal(b1-4)GlcNAc(b1-2)Man(a1-3)[Man(a1-6)]Man(b1-4)GlcNAc(b1-4)GlcNAc
# Method in brief: as §1
# [16] = biological target: Gal3S6S(b1-4)GlcNAc6S
# Method in brief: as §1
# [17] = biological target: Gal6S(b1-4)GlcNAc
# Method in brief: as §1
# [18] = biological target: GalNAc(b1-6)GalNAc
# Method in brief: as §1
# [19] = biological target: Glc(a1-6)Glc(a1-6)Glc
# Method in brief: as §1
# [20] = biological target: GlcA(b1-3)Gal
# Method in brief: as §1
# [21] = biological target: GlcNAc(b1-3)Gal
# Method in brief: as §1
# [22] = biological target: GlcNAc(b1-4)GlcNAc
# Method in brief: as §1
# [23] = biological target: GlcNAc6S(b1-3)Gal(b1-4)GlcNAc
# Method in brief: as §1
# [24] = biological target: Man(a1-2)Man(a1-2)Man(a1-6)[Man(a1-3)]Man
# Method in brief: as §1
# [25] = biological target: Man(a1-2)Man(a1-3)[Man(a1-2)Man(a1-6)]Man(a1-6)[Man(a1-2)Man(a1-2)Man(a1-3)]Man
# Method in brief: as §1
# [26] = biological target: Man(b1-4)GlcNAc
# Method in brief: as §1
# [27] = biological target: Neu5Ac(a2-3)GalNAc
# Method in brief: as §1
# [28] = biological target: Neu5Ac(a2-6)Gal(b1-4)GlcNAc(b1-2)Man(a1-3)[Man(a1-6)]Man(b1-4)GlcNAc(b1-4)GlcNAc
# Method in brief: as §1
# [29] = biological target: Neu5Ac(a2-6)Gal(b1-4)GlcNAc(b1-2)Man(a1-6)[Gal(b1-4)GlcNAc(b1-2)Man(a1-3)]Man(b1-4)GlcNAc(b1-4)GlcNAc
# Method in brief: as §1
# [30] = biological target: Neu5Ac(a2-6)Gal(b1-4)GlcNAc(b1-2)Man(a1-6)[GlcNAc(b1-2)Man(a1-3)]Man(b1-4)GlcNAc(b1-4)GlcNAc
# Method in brief: as §1
# [31] = biological target: Neu5Ac(a2-6)GlcNAc(b1-4)GlcNAc(b1-4)GlcNAc
# Method in brief: as §1
# [32] = biological target: Neu5Ac(a2-8)Neu5Ac
# Method in brief: as §1
binder,measurement,setting,value
"ASAL (Allium sativum), P83886 (protein) MGRTTSSPKAMMRIATVAAILTILASTCMARNVLTNGEGLYAGQSLDVEQYKFIMQDDCNLVLYEYSTPIWASNTGVTGKNGCRAVMQRDGNFVVYDVNGRPVWASNSVRGNGNYILVLQKDRNVVIYGSDIWSTGTYRRSVGGAVVMAMNGTVDGGSVIGPVVVNQNVTAAIRKVGTGAA",glycan array binding signal (z-score),[1],-0.201
same,glycan array binding signal (z-score),[2],-0.206
same,glycan array binding signal (z-score),[3],-0.282
same,glycan array binding signal (z-score),[4],-0.285
same,glycan array binding signal (z-score),[5],-0.252
same,glycan array binding signal (z-score),[6],-0.113
same,glycan array binding signal (z-score),[7],-0.178
same,glycan array binding signal (z-score),[8],-0.218
same,glycan array binding signal (z-score),[9],-0.267
same,glycan array binding signal (z-score),[10],6.55
same,glycan array binding signal (z-score),[11],5.54
same,glycan array binding signal (z-score),[12],7.04
same,glycan array binding signal (z-score),[13],-0.228
same,glycan array binding signal (z-score),[14],5.91
same,glycan array binding signal (z-score),[15],7.21
same,glycan array binding signal (z-score),[16],-0.238
same,glycan array binding signal (z-score),[17],-0.193
same,glycan array binding signal (z-score),[18],-0.24
same,glycan array binding signal (z-score),[19],-0.234
same,glycan array binding signal (z-score),[20],5.39
same,glycan array binding signal (z-score),[21],-0.3
same,glycan array binding signal (z-score),[22],-0.252
same,glycan array binding signal (z-score),[23],-0.065
same,glycan array binding signal (z-score),[24],2.53
same,glycan array binding signal (z-score),[25],4.09
same,glycan array binding signal (z-score),[26],-0.236
same,glycan array binding signal (z-score),[27],-0.276
same,glycan array binding signal (z-score),[28],0.085
same,glycan array binding signal (z-score),[29],4.59
same,glycan array binding signal (z-score),[30],5.01
same,glycan array binding signal (z-score),[31],-0.29
same,glycan array binding signal (z-score),[32],-0.25
